Each structure is given as a SMILES string. About 83,000 compounds went through this panel and 20% of them were active in at least one assay; those are over-represented in the sample as a whole.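 Each cell line was grown in a 96-well plate and treated with one concentration of compound for 48 hours. Values below 10 were considered active.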 A number with no mark means an inactive call. Active and inactive are the calls of the source.

The assay concerns HL-60(TB) leukemia. Nature of the assay: NCI-60 one-dose screen, 48 h (100 = growth as untreated, 0 = no growth, -100 = all killed). To be noted: 10 µM unless noted.
As for `COc1cc(/C=C/C(=O)c2c(-c3ccc(Cl)cc3)nc3sc(C)nn23)cc(OC)c1OC`, the growth was 50.6%.

`Brc1ccc(Br)nn1`: the growth is -32.7% (active).

In the case of `N/C(=N\O)c1ncc(-c2ccc(C(F)(F)F)cc2)c(NC2CCCCCC2)n1`, the growth is -58.8% [100 µM] (active).

For the compound `CC1CCCCN1C(=S)Nc1ccc(S(=O)(=O)N2CCCCC2)cc1` (stereo not given), the growth is 102%.

Consider `COCCOCCOCc1n(Cc2ccc3ccccc3c2)c2ccccc2[n+]1Cc1ccc2ccccc2c1`, for which the growth is -53.5% (active).

As for `O=C(/C=C/C12c3ccccc3C(c3ccccc31)C1C(=O)NC(=O)C12)c1ccncc1` (stereo not given), the growth was 2.98% (active).

For the compound `c1ccc(C2Cc3ccccc3C2=NC2CCCCC2)cc1` (stereo not given), the growth was 98.2%.

Regarding `Cc1cc(C)n(-c2nnc3n2N=C(c2ccc(-c4ccccc4)cc2)CS3)n1`, the growth is 7.07% (active).

For `CC(C)(C)CC(C)(C)n1nnnc1C(NC12CC3CC(CC(C3)C1)C2)c1ccccc1` (stereo not given), the growth was 99.3%.

`COc1ccc2nc3cc(Cl)ccc3c(N3CCN(c4ccnc(Nc5ccc(F)cc5)n4)CC3)c2c1`: the growth was 52.5%.

`COc1ccc(C2C(C#N)=C(N)Oc3c2sc2c(C)cccc32)cc1` (stereo not given): the growth is -13.9% (active).

Take `Nc1ccccc1NC(=O)c1ccc(CN2CCC/C(=C\c3ccccn3)C2=O)cc1`: the growth was -18% (active).

With `COc1cc(-c2nn(-c3cccc(NC(=O)c4cccc(C(F)(F)F)c4)c3)cc2-c2ccncc2)ccc1Cl`, the growth was 1.93% (active).

For the compound `CS(=O)(=O)Cc1cnc(C2OCCO2)s1`, the growth is 88.5%.

With `COc1cc(C2CC(c3cccc(Nc4ccncc4)c3)=NN2c2cc(Cl)cc(Cl)c2)cc(OC)c1OC` (stereo not given), the growth is -44.7% (active).

Turning to `COc1ccc(NC(=O)CSc2nc(C)c(C(C)=O)n2-c2ccc([N+](=O)[O-])cc2)cc1`, the growth was 121%.

In the case of `COc1cc2cc(NCc3ccc(F)cc3)nc(C)c2cc1OC`, the growth was 31.7%.

With `CC(C)(C)c1cc(C(=O)Nc2ccccc2C(=O)NCCN)cc(C(C)(C)C)c1`, the growth was -51.8% (active).

As to `O=C(CSc1nnc(-c2ccc(Cl)c(Cl)c2)n1-c1ccccc1)Nc1ccc(C(=O)/C=C/c2ccc(Cl)cc2)cc1`, the growth was 81.8%.

Consider `CSc1nc(-c2ccc(O)cc2O)c2c(=O)[nH]c(Nc3ccc(S(=O)(=O)Nc4nc(C)cc(C)n4)cc3)nc2n1`, for which the growth is 114%.

`CC/C=C/C/C=C/C/C=C/C/C=C/C/C=C/C/C=C/CCC(=O)Nc1ccn([C@@H]2O[C@H](CO)[C@@H](O)C2(F)F)c(=O)n1`: the growth was -16.1% (active).

For the compound `O=S(=O)(NCCNc1nccc(-c2c(-c3ccc(F)c(O)c3)nc3sccn23)n1)c1ccc(O)cc1`, the growth is 41.8%.

For the compound `CCN(CC)CC(=O)Nc1cccc(C(=O)OC(C)C)c1`, the growth is 93%.

Turning to `CCOC(=O)C1OC1(c1ccccc1)c1ccccc1` (stereo not given), the growth was 89.4%.

In the case of `Cc1ccc(/C=C(\C#N)n2nnc3cc(F)c(F)cc32)cc1`, the growth is -1.91% (active).

Regarding `COc1cccc2c1C(=O)c1c(O)c3c(c(O)c1C2=O)C[C@](O)(C(=O)CO)C[C@H]3O[C@@H]1C[C@@H](NC(=O)CCCN(C)C2(c3ccc(F)cc3)CC3CCC2C3)[C@H](O)[C@@H](C)O1` (stereo not given in full), the growth was 76%.

On to `CN1CCN(c2ccc(Nc3ncc(Cl)c(NC[C@@H]4CCCO4)n3)cc2)CC1`, for which the growth was -6.65% (active).

As for `COc1cc2c(cc1OC)C1CCN3C(=O)CCC3N1CC2` (stereo not given), the growth is 126%.

Consider `COCCOCCOCc1n(Cc2ccc3ccccc3n2)c2ccccc2[n+]1Cc1ccc2ccccc2c1`, for which the growth is -68% (active).

Regarding `Cc1ccc(S(=O)(=O)N/N=C\c2cc(Cl)ccc2O)cc1`, the growth was 91.7%.

With `COc1cc(N2C(=O)C=CC2=O)ccc1N1C(=O)C=CC1=O`, the growth is 82.9%.

Take `O=C1C(Nc2ccccn2)=C(I)C(=O)c2ncccc21`: the growth is -55.5% (active).

Consider `CN(C)CCOc1nc2c3ccncc3cc(-c3cccc(Cl)c3)c2c2cnccc12`, for which the growth is 33.4%.

As for `COc1ccc(-c2nc3ncccn3c2/C=C/C(=O)c2cc(OC)c(OC)c(OC)c2)cc1`, the growth is 1.2% (active).

On to `O=C1/C(=C/c2cccs2)CCC/C1=C\c1cccs1`, for which the growth was 93.8%.

With `CCN(CC)c1ccc(/C=C/C(=O)c2cccc(NS(C)(=O)=O)c2)cc1`, the growth is 9.82% (active).

As to `Nc1cnc(C(=O)NNc2nc3cc(F)ccc3n3cccc23)cn1`, the growth was 12.1%.

Turning to `CC(C)Cn1cnc2c(=O)[nH]c(N)nc21`, the growth is 63.8%.

For `COc1ccc(/C=C/C(=O)c2ccc(NC(=O)CN3CCN(c4cc5c(cc4F)c(=O)c(C(=O)O)cn5C4CC4)CC3)cc2)cc1`, the growth was 123%.

As for `O=C(Nc1cc(-c2cccnc2)nc(NCCCN2CCOCC2)n1)c1cc(Br)cc(C(F)(F)F)c1`, the growth was 48.5%.

For the origin of these results see PubChem BioAssay (NCI).
